Sampled rows, rich in hits. Any-hit rate of the full collection: about 1.7%.
MazEF act: activators of E. coli MazEF toxin-antitoxin RNase | P0AE70 | FAM/BHQ RNA-DNA oligo cleavage fluorescence, 5 h | activation, % at 20 µM | 350,000 compounds, 0.32% hits | AID 504720; in the data active = activation above about 50%
Target sequence (P0AE70 whole entry, looked up): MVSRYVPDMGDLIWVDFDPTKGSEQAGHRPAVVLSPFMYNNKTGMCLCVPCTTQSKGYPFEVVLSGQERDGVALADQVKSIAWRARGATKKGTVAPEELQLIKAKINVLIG
Vc quorum ag: inducers of Vibrio cholerae quorum light production without autoinducers. 350,000 compounds, 0.16% hits. activation, % at 18.7 µM. V. cholerae BH1578 lux reporter, luminescence, 6 h; in the data active = activation mostly above about 9.7%, no sharp cut-off; inconclusive = no clear call, values can overlap the other calls; inactive = mostly below about 3.7%
PfHsp40 yeast: rescue of PfHsp40-mediated yeast toxicity | S. cerevisiae expressing PfHsp40, growth rescue, ATP luminescence | growth rescue, % at 12.5 µM | 340,000 compounds, 0.68% hits; in the data active = growth rescue above about 28%, passing the limit was not always enough; inconclusive = no clear call, values can overlap the other calls;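 also: yeast W303a lacking pdr1 and pdr3 grown in galactose medium; growth measured after three days at 30 °C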
DUSP3 inh: DUSP3 (human) phosphatase inhibition; P51452; inhibition, % at 13.3 µM; AID 1654; 290,000 compounds, 0.52% hits; recombinant VHR phosphatase, pNPP absorbance; in the data active = inhibition above about 50%
Target sequence (P51452 whole entry, looked up): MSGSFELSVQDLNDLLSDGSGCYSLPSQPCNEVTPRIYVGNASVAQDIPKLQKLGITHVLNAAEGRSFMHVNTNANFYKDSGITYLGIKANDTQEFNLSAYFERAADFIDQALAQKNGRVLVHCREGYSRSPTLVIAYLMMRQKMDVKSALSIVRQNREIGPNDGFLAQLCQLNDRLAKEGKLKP
3CLpro inhibitor: SARS-CoV 3CLpro protease inhibition | AID 1706 | inhibition, % at 6 µM | 290,000 compounds, 0.14% hits | P0C6X7 | recombinant SARS-CoV 3CLpro, quenched FRET peptide cleavage; in the data active = inhibition above about 12%
BJeLR lethal: kills HRASV12-expressing BJeLR cells; BJeLR (HRASV12) viability, CellTiter-Glo ATP luminescence, 48 h; inhibition, % (concentration not given with the values); 300,000 compounds, 0.17% hits; in the data active = inhibition above about 50%; inconclusive = no clear call, values can overlap the other calls
* marks the source's active call; other numbers are inactive results.

For CCc1nc2c(OCc3ccccc3C(=O)OC)cccn2c1N(C)C(=O)c1cccc(OC)c1 the results were Vc quorum ag -1.
Screening CC(C)c1ccccc1NC(=O)COC(=O)c1cc([N+](=O)[O-])ccc1N1CCOCC1 returned MazEF act -9, Vc quorum ag 1, PfHsp40 yeast 0 and BJeLR lethal 3.
For O=C(NCc1cccnc1)c1ccc(COc2ccc(Cl)cc2)cc1 the results were MazEF act -9, Vc quorum ag 0, PfHsp40 yeast 5, DUSP3 inh 24, 3CLpro inhibitor 5 and BJeLR lethal 5.
For CC1CCCCC12NC(=O)N(CC(=O)N(C)Cc1nc3ccccc3c(=O)[nH]1)C2=O (configuration not stated) the results were MazEF act 2, Vc quorum ag inactive and PfHsp40 yeast 0.
`CC(=O)Nc1ccc(NS(=O)(=O)c2cc(Cl)ccc2Cl)cc1` gave MazEF act 5, Vc quorum ag 0, PfHsp40 yeast 1, DUSP3 inh 14, 3CLpro inhibitor -2 and BJeLR lethal 15.
`COc1cccc(OCCn2cccc2/C=C2/C(=N)N3OC(C)=CC3=NC2=O)c1` gave MazEF act -1, Vc quorum ag inactive, PfHsp40 yeast 0, DUSP3 inh 8, 3CLpro inhibitor 2 and BJeLR lethal 1.
`Cc1sc2ncn(CC(=O)NCCCN3CCC(C)CC3)c(=O)c2c1S(=O)(=O)N1CCC(C)CC1` gave MazEF act 14, Vc quorum ag inactive, PfHsp40 yeast -1, DUSP3 inh 60*, 3CLpro inhibitor -1 and BJeLR lethal -3.
Cc1ccc2nc(SCC(=O)Nc3nonc3C)[nH]c2c1 was read as MazEF act -4, Vc quorum ag 0, PfHsp40 yeast 0, DUSP3 inh 54*, 3CLpro inhibitor -2 and BJeLR lethal 0.
For CCn1cc(C(=O)NCc2ccco2)c(=O)c2cc(S(=O)(=O)N3CC(C)CC(C)C3)ccc21 (configuration not stated) the results were MazEF act 0, Vc quorum ag inactive, PfHsp40 yeast 1, DUSP3 inh 10, 3CLpro inhibitor -3 and BJeLR lethal 88*.
For c1ccc2c(-c3c[nH]c4ccccc34)c3ccccc3nc2c1 the results were MazEF act 7, Vc quorum ag 0, PfHsp40 yeast 37*, DUSP3 inh 24, 3CLpro inhibitor 1 and BJeLR lethal 11.
CCOC(=O)N1CCN(C(=O)c2ccc(NS(=O)(=O)c3ccc4[nH]c(=O)[nH]c4c3)cc2)CC1 was read as MazEF act 1, Vc quorum ag -2, PfHsp40 yeast 0 and BJeLR lethal -7.
`COc1ccc(CN2C(=O)C(Cc3ccccc3)Nc3ncnc(N4CCOCC4)c32)cc1` (configuration not stated) gave MazEF act -5, Vc quorum ag inactive, PfHsp40 yeast 45* and BJeLR lethal -9.
`CC(C)(C)OC(=O)N1CCC(c2c(C(=O)N3CCN(C(=O)c4ccco4)CC3)cnn2-c2cccc(Cl)c2)CC1` gave MazEF act 3, Vc quorum ag 0, PfHsp40 yeast 0, DUSP3 inh 58*, 3CLpro inhibitor -1 and BJeLR lethal 1.
`Cc1cccc(NS(=O)(=O)c2ccc(OCC(=O)N3CCCC3)cc2)c1` gave MazEF act 1, Vc quorum ag 0, PfHsp40 yeast -1, DUSP3 inh 18, 3CLpro inhibitor -2 and BJeLR lethal 10.
Screening Cc1ccc2cc(C#N)c(N3CCN(C(=O)c4cccs4)CC3)nc2c1 returned MazEF act 8, Vc quorum ag 0, PfHsp40 yeast 0, DUSP3 inh 51*, 3CLpro inhibitor -3 and BJeLR lethal -2.
Screening C/C(=N\Nc1ccc(C(=O)c2c(C)cc3ccccn23)cc1[N+](=O)[O-])c1ccc(O)cc1 returned MazEF act 13, Vc quorum ag inactive, PfHsp40 yeast 0, DUSP3 inh 34, 3CLpro inhibitor -1 and BJeLR lethal -2.
For CCOC(=O)CN1C(=O)/C(=C/c2ccc(Cl)cc2)Oc2ccccc21 the results were MazEF act 3, Vc quorum ag inactive, PfHsp40 yeast 0, DUSP3 inh 6, 3CLpro inhibitor 3 and BJeLR lethal 0.
For O=C(CN1C(=O)COc2ccccc21)N1CCN(c2ccccc2F)CC1 the results were MazEF act 5, Vc quorum ag 0, PfHsp40 yeast 83*, DUSP3 inh 4, 3CLpro inhibitor 8 and BJeLR lethal -7.
For COc1cc(N)c(Cl)cc1C(=O)OCC(=O)NC(=O)NCc1ccco1 the results were MazEF act 12, Vc quorum ag inactive and PfHsp40 yeast -2.
COc1ccc(NC(=O)NNC(=O)c2cc3occc3n2C)c(OC)c1 was read as MazEF act 7, Vc quorum ag 0, PfHsp40 yeast 0, DUSP3 inh 51*, 3CLpro inhibitor -3 and BJeLR lethal 5.
Cc1cc(C(=O)Nc2cc(Br)ccc2O)on1 was read as MazEF act -10, Vc quorum ag inactive, PfHsp40 yeast -3, DUSP3 inh 53*, 3CLpro inhibitor -4 and BJeLR lethal -1.
`Cc1ccc(S(N)(=O)=O)cc1NC(=O)c1ccc2c3c(cccc13)CC2` gave MazEF act 8, Vc quorum ag inactive, PfHsp40 yeast 0, DUSP3 inh 57*, 3CLpro inhibitor -2 and BJeLR lethal 3.
`COc1cc(/C=C2\SC(=S)N(NC(=O)c3ccccc3O)C2=O)ccc1O` gave MazEF act -67, Vc quorum ag inactive, PfHsp40 yeast 0, 3CLpro inhibitor 3 and BJeLR lethal 3.
`CCn1c(/C=C/c2c(C)n(CC)c3ccccc23)nc2ccccc2c1=O` gave MazEF act 70*, Vc quorum ag 0, PfHsp40 yeast 0, DUSP3 inh -28, 3CLpro inhibitor 5 and BJeLR lethal -1.
`O=c1[nH]c(=O)n(C2CCCCCC2)c(O)c1C=NC1CCN(Cc2ccccc2)CC1` gave MazEF act 2, Vc quorum ag 38*, PfHsp40 yeast 0, DUSP3 inh 17, 3CLpro inhibitor 0 and BJeLR lethal 8.
CC1=NN(c2ccc(C)c(C)c2)C(=O)C1C(c1cccc(O)c1)C1C(=O)N(c2ccc(C)c(C)c2)N=C1C (configuration not stated) was read as MazEF act 5, Vc quorum ag 0, PfHsp40 yeast -2, DUSP3 inh 54*, 3CLpro inhibitor 2 and BJeLR lethal 6.
Screening Cc1c(N=C2N=C(NC(=O)Nc3ccc(Cl)cc3)c3ccccc32)c(=O)n(-c2ccccc2)n1C returned MazEF act 88*, Vc quorum ag 0, PfHsp40 yeast 0, DUSP3 inh 3, 3CLpro inhibitor -1 and BJeLR lethal 5.
For CCOC(=O)c1c(NC(=S)Nc2ccc(Cl)cc2)sc2c1CCN(C)C2 the results were MazEF act 171*, Vc quorum ag 0, PfHsp40 yeast 3, DUSP3 inh 14 and 3CLpro inhibitor 6.
For Cc1cc(C(C#N)c2ccccc2F)n2ncnc2n1 (configuration not stated) the results were MazEF act 14, Vc quorum ag inactive, PfHsp40 yeast 2, DUSP3 inh 19, 3CLpro inhibitor 1 and BJeLR lethal 2.
